# High-throughput results as filed in PubChem.
# An excerpt weighted towards active compounds, which were near 2.8% of everything screened.
# POLK inh: blocks human DNA polymerase kappa activity | 0.53% of 400,000 active | Potency, µM (titrated, usually from 107 µM), inactives show top-dose activity, negative = inhibition, usual class: inhibitors | purified Pol kappa, fluorescent DNA synthesis assay, 10 min | AID 588579; note: potency is the fitted concentration of half-maximal effect; % is set by controls: 0 for no effect and ±100 for the full control effect
#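 50 nM final substrate added after 15 min RT preincubation of 10 nM Pol kappa with compound; fluorescence read at 0 and 10 min.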
# Pol beta inh-1: blocks human DNA polymerase beta activity; Potency, µM (highest dose often 114 µM), for inactives: at the highest dose activity change, negative = inhibition, usual class: inhibitors; 1.3% of 340,000 active; P06746; Pol beta primer extension/strand displacement, fluorescence kinetic; note: potency is the fitted concentration of half-maximal effect; % is set by controls: 0 for no effect and ±100 for the full control effect
#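 Human Pol beta at 10 nM; strand-displacement substrate 50 nM final. Compound exposure 15 min at room temperature before start, reaction 10 min at room temperature.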
# FEN1 inh: blocks human flap endonuclease 1; Potency, µM (top dose mostly 114 µM), for the others: at the top dose activity change, negative = inhibition, usual class: inhibitors; AID 588795; 0.35% of 390,000 active; P39748; Recombinant FEN1 flap cleavage, fluorescence, 15 min; note: potency is the fitted concentration of half-maximal effect; % is set by controls: 0 for no effect and ±100 for the full control effect; nearly all actives have a fitted effect of over 65% in size
# Target sequence (P39748 whole entry, looked up): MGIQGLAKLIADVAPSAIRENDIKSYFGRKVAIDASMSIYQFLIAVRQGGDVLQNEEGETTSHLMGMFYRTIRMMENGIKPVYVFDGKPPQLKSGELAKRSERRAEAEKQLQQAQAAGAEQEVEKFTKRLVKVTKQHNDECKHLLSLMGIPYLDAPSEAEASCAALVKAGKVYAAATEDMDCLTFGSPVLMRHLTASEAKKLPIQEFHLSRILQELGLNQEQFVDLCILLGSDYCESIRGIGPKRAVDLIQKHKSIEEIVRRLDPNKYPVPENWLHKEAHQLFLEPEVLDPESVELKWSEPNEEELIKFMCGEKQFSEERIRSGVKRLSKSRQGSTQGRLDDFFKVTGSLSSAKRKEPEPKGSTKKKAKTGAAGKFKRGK
#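 In this screen, 50 nM flap DNA substrate was added to 10 nM FEN1 pretreated with compound for 15 min at room temperature; cleavage was followed with reads at 0 and 15 min, and Hill fitting gave concentration–response parameters.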
# POLH inh: DNA polymerase eta (human) inhibition | Q9Y253 | recombinant Pol eta, fluorescent DNA replication assay | Potency, µM (doses to about 114 µM), without a hit: top-dose activity change, negative = inhibition, most hits filed as inhibitors | 1.2% of 390,000 active | AID 588591; note: potency is the fitted concentration of half-maximal effect; % is set by controls: 0 for no effect and ±100 for the full control effect
#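 Pol eta at 10 nM preincubated with compounds 15 min at room temperature; reaction started with fluorescent substrate (50 nM final) and read kinetically at 0 and 10 min.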
# Pol iota inh: blocks human DNA polymerase iota activity | Q9UNA4 | 1% of 390,000 active | Pol iota fluorescent replication assay, 10 min | Potency, µM (doses to about 115 µM), for inactives: at the top dose activity, negative = inhibition, actives largely listed as inhibitors; note: potency is the fitted concentration of half-maximal effect
#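 Pol iota at 10 nM preincubated 15 min with compounds at room temperature; reaction started with fluorescent substrate, 50 nM final. Fluorescence read kinetically at 0 and 10 min; buffer-only wells as negative control.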
# PI5P4Ka inh: inhibitors of human PI5P4K alpha | PI5P4Kalpha enzyme, ADP-Glo luminescence, 60 min; active compounds read low | max response, % | 1.2% of 330,000 active | AID 652105; active = max response of -50% or lower; inconclusive = between -30% and -50%; inactive = -30% or higher; note: value at the top dose of about 77 µM; % is set by controls: 0 for no effect and ±100 for the full control effect
#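 Compounds were pin-transferred onto PI5P4Kalpha and substrate in HEPES pH 7.4 buffer with EGTA, CHAPS and 5% DMSO. ATP (5 microM final) started the reaction, which ran 60 minutes at room temperature before ADP-Glo detection.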
# Pol beta inh-2: Inhibitors of human DNA polymerase beta, hit validation; shares compounds with Pol beta inh-1; Pol beta primer extension/strand displacement, fluorescence kinetic; Potency, µM, usual class: inhibitors; 87% of 250 active; AID 540280; calls by dose curve; note: potency is the fitted concentration of half-maximal effect
# Klenow counter: counter-screen for DNA polymerase beta inhibitors: Klenow fragment inhibition; activity change, negative = inhibition, % at 57.1 µM; 250 tested, under 10 active; shares compounds with Pol beta inh-1; Klenow exo- polymerase counter-screen, fluorescent DNA substrate
# HIV RT counter: counter-screen for DNA polymerase beta inhibitors: HIV-1 RT inhibition. shares compounds with Pol beta inh-1. activity % (negative = inhibition, positive = activation), % at 57.1 µM. 250 tested, under 10 active. HIV-1 RT polymerase activity, counter-screen
# POLB inh gel: validation of human DNA polymerase beta inhibitors; shares compounds with Pol beta inh-1; radiolabeled primer extension gel assay, phosphorimager; inhibition, % at 10 µM; 91% of 110 active;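 active = inhibition at 10 µM of 30% or more; inconclusive = no clear call, values can overlap the other calls; inactive = inhibition at 10 µM under 30%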
# Active calls of the source: *; ? = inconclusive; · = no result given; [ ] = remark or other dose. Unless noted, calls come from the whole dose curve; as a rule, active = well fitted curve in the direction sought with a large enough effect; inconclusive = small, poorly fitted or top-dose-only effect, or another doubt; inactive = no such curve, though single readings can be large; an effect the other way counts as inactive or inconclusive.
SMILES,POLK inh,Pol beta inh-1,FEN1 inh,POLH inh,Pol iota inh,PI5P4Ka inh,Pol beta inh-2,Klenow counter,HIV RT counter,others
N#C/C(=C\c1ccc(OC(=O)c2ccc(Br)s2)cc1)c1nc2ccccc2[nH]1,-23%,2µM*,-5%,5.6µM*,44%,-2,8.9*,-8,13,
C[C@@H]1CN([C@H](C)CO)C(=O)CCCn2nncc2CO[C@H]1CN(C)S(=O)(=O)c1ccccc1F,·,·,·,-9%,·,0,·,·,·,
NC(=O)c1c(NC(=O)CSc2nnc(-c3ccco3)n2-c2ccccc2)sc2c1CCC2,?,4.5µM*,?,10µM*,?,-65*,13*,-16,14,
CCn1c(SCC(=O)N2CC(C)OC(C)C2)nc2c([nH]c3ccccc32)c1=O (stereo unspecified),-2%,6%,0%,-4%,13%,-1,·,·,·,
O=C(Nc1ccc2c(c1)OCO2)C1CCN(C(=O)CSc2ncnc3ccccc23)CC1,-29%,20µM*,-16%,79µM*,?,·,35*,-7,40,POLB inh gel=85*
CCOC(=O)c1sc2nc3c(SCCC(=O)O)cc(C(=O)c4cc(OC)ccc4O)cn3c(=O)c2c1C,-43%,2.8µM*,?,11µM*,?,?,6.3*,-25,22,
COC(=O)c1ccc(N2NC(=O)/C(=C/c3ccc(OC)c(OC)c3)C2=O)cc1,-10%,5%,2%,8%,?,-18,·,·,·,
Cc1nn(-c2cccc(Cl)c2)c2nc(-c3ccco3)cc(C(=O)O)c12,-20%,14µM*,0%,18µM*,?,0,?,-16,-10,
CCCOc1ccc(C(=O)N(Cc2ccco2)Cc2ccco2)cc1,-6%,9%,-2%,?,-1%,·,·,·,·,
CCOC(=O)C1=C(C)N=c2s/c(=C/c3ccc(OCC(=O)O)cc3)c(=O)n2C1c1ccc(SC)cc1 (stereo unspecified),·,4.5µM*,·,·,·,·,7.9*,4,0,
COc1ccc(NS(=O)(=O)c2ccc(O)c(NC(=O)c3ccc(S(=O)(=O)N4CCCCCC4)cc3)c2)cc1,0%,13µM*,-13%,?,?,-23,35*,-31,-7,
O=C(CSc1ccccc1)Nc1nc2ccccc2[nH]1,-8%,-2%[57.1 µM],3%,-6%,-6%,-3,·,·,·,
Cc1cc(C(=O)NNC(=O)c2ccc(NC(=O)CC#N)cc2)c(C)o1,-2%,·,-5%,-13%,21%,-1,·,·,·,
Nc1c(C(=O)NCC2CCCO2)sc2nc3c(c(-c4ccco4)c12)CC/C3=C\c1ccco1 (stereo unspecified),0.71µM*,2.8µM*,3.2µM*,0.71µM*,0.79µM*,-100*,11*,-7,-5,
Cc1ccc(C(=O)NCCn2cc(SCC(=O)Nc3cc(C)on3)c3ccccc32)cc1,10%,2%,9%,-18%,-15%,2,·,·,·,
O/N=C1\CCC\C1=C/c1ccco1,?,-17%,0%,-32%,?,·,·,·,·,
O=C(OCC(=O)N1CCN(C(=O)c2ccco2)CC1)c1cc(-c2ccco2)nc2ccccc12,25µM*,3.2µM*,?,32µM*,8.9µM*,·,3.5*,-24,?,
COCCN(C(=O)CSc1ccc2c(c1)OCCO2)c1c(N)n(CC(C)C)c(=O)[nH]c1=O,-14%,·,-11%,-9%,14%,0,·,·,·,
CCSc1nnc(NC(=O)C2Cc3ccccc3CN2S(=O)(=O)CC)s1 (stereo unspecified),-41%,18µM*,1%,56µM*,?,?,28*,-4,10,POLB inh gel=100*
CS(=O)(=O)c1ccc(Cl)c(NC(=O)CCCc2nc3ccccc3c(=O)[nH]2)c1,-8%,·,1%,-8%,-1%,-3,·,·,·,
COc1ccc(NC(=O)c2ccc(NCCN3C(=O)CCC3=O)c([N+](=O)[O-])c2)cc1,?,13µM*,-5%,?,-27%,?,?,-7,21,POLB inh gel=?
O=C(COC(=O)C1CCN(S(=O)(=O)c2cc([N+](=O)[O-])ccc2Cl)CC1)Nc1ncc(Cl)cc1Cl,79µM*,8.9µM*,-18%,8.9µM*,?,-50*,28*,-11,-23,POLB inh gel=86*
Cc1ccc(C)c(Cn2c(=O)n(C(C)C)c(=O)c3oc4ccccc4c32)c1,2%,14%,-3%,-15%,2%,·,·,·,·,
Cc1cc2oc(=O)cc(-c3cc4ccccc4o3)c2cc1O,?,0.25µM*,-24%,?,-103%,-22,16*,-24,17,
CC(C)(C)C1CCC(N2CCN(c3ccccc3)CC2)CC1 (stereo unspecified),-5%,-1%,-6%,-1%,-11%,5,·,·,·,
SMILES,POLK inh,Pol beta inh-1,FEN1 inh,POLH inh,Pol iota inh,PI5P4Ka inh,Pol beta inh-2,Klenow counter,HIV RT counter,others
O=C(Nc1sc2c(c1C(=O)NCc1ccco1)CCCC2)c1ccc2c(c1)OCO2,-29%,13µM*,-12%,-11%,?,·,?,-26,31,
COc1ccc2nc3cc(Cl)ccc3c(Nc3cc(C(C)C)c(O)cc3C)c2c1,-3%,-10%,-3%,-15%,37%,?,·,·,·,
Cc1nc(N2CCOCC2)[nH]c(=O)c1[N+](=O)[O-],-7%,29%,-3%,-8%,-19%,-9,·,·,·,
CCOc1ccccc1N1CC(C(=O)NCCOc2ccccc2OC)CC1=O (stereo unspecified),-3%,79%,7%,-13%,16%,-3,·,·,·,
Cc1ccc(-n2nnc3c(=O)n(CC(=O)NCc4ccccc4)cnc32)cc1,-18%,10µM*,12%,-11%,-24%,8,?,11,29,POLB inh gel=50*
COCC(=O)N1CCC2(CCCN(c3ccccn3)C2)CC1,3%[60.1 µM],·,·,·,·,·,·,·,·,
COc1ccc(-c2[nH][nH]c(=O)c2NC(=O)c2ccccn2)cc1,·,·,·,·,·,-2,·,·,·,
